Out of some 340,000 compounds screened, about 6,900 (2%) were called active. Cut-off read from the data, not from the text of the source: active = inhibition above about 30%; inactive = below that, where a call was filed. The sample as a whole holds a higher share of actives than the screen did.
Target: D(2) dopamine receptor (Homo sapiens) (UniProt P14416)
Assay: HTS Assay for Allosteric Antagonists of the Human D2 Dopamine Receptor: Primary Screen for Antagonists; note: 0% is about no effect
Settings: HEK293 TREx D2 cells, calcium flux, dopamine EC80; at 10 µM; stronger effect = higher value
Summary of the method: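 Inhibition of EC80 dopamine-driven calcium flux, recorded kinetically, defines activity here; cells are a tetracycline-induced HEK293 T-REx line expressing force-coupled D2.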

D(2) dopamine receptor (Homo sapiens), sequence (P14416 whole entry, looked up): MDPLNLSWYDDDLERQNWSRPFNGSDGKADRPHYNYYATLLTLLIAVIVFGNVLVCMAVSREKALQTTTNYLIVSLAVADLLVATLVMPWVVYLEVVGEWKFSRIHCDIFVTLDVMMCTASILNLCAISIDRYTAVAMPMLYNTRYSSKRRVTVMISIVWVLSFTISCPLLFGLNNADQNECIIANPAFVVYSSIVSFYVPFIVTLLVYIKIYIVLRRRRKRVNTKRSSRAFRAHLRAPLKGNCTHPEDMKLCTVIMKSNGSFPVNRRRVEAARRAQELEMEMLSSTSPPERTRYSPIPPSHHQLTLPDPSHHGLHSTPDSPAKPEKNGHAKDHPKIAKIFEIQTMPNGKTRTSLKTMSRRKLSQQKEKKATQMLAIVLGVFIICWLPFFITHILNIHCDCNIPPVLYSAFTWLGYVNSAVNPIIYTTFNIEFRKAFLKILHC

Q: With CCCc1[nH]nc2c1C(c1ccc(OC)c(Cn3nc(C)c(Br)c3C)c1)C(C#N)=C(N)O2 (centres undefined) as the compound, how does the inhibition read?
A: The inhibition was -23.9% (inactive).

Q: Which inhibition does the source give for CC(C)(C)Nc1c(N)c(=O)oc2ccccc12 here?
A: Its inhibition is 33.7% (active).

Q: How did the inhibition turn out when COc1ccc(-c2c(-c3cc(OC)cc(OC)c3)n(C)c3ccc(-c4ccn[nH]4)cc23)cc1 was run?
A: The inhibition was -12.7% (inactive).

Q: How did the inhibition turn out when CCOC(=O)C1=C(c2ccc(OC)cc2)C(=O)c2ccccc2C1=O was run?
A: Its inhibition is -4.28% (inactive).

Q: Which inhibition does the source give for Cc1ccc(S(=O)(=O)N2CCOCC2)cc1C(=O)Nc1ccccc1N1CCCC1 here?
A: The inhibition was 3.22% (inactive).

Q: How did the inhibition turn out when O=C(Cc1ccc(Cl)cc1)NC1CCS(=O)(=O)C1 (centres undefined) was run?
A: The inhibition was -2.94% (inactive).

Q: Which inhibition does the source give for Cn1c(=O)c2ccccc2n(CC(=O)Nc2ccc3c(c2)OCCO3)c1=O here?
A: The inhibition was 0.133% (inactive).

Q: Which inhibition does the source give for CN1CCN(Cc2nc3cc(NC(=O)COc4ccc([N+](=O)[O-])cc4)ccc3n2C)CC1 here?
A: The inhibition was -8.44% (inactive).

Q: How did the inhibition turn out when Cc1nc2ccccc2n1CC(O)c1ccccc1 (centres undefined) was run?
A: The inhibition was 2.64% (inactive).

Q: With CC(=C1C(=O)c2ccccc2C1=O)N1CCN(c2ccccn2)CC1 as the compound, how does the inhibition read?
A: The inhibition was 56.1% (active).

Q: Which inhibition does the source give for Cc1ccc(NC(=S)N(CCN(C)C)Cc2cccs2)cc1C here?
A: Its inhibition is 12.4% (inactive).

Q: How did the inhibition turn out when CCCn1nc(C(=O)NNC(=O)CSCC(=O)Nc2cc(C)on2)c2ccccc2c1=O was run?
A: Its inhibition is 5.99% (inactive).

Q: For O=C(O)CN1c2cccc3cccc(c23)S1(=O)=O, which inhibition is on record?
A: The inhibition was 14.3% (inactive).

Q: With CCOC(=O)c1sc(NC(=O)C2CSC3(C)CCC(=O)N23)nc1C (centres undefined) as the compound, how does the inhibition read?
A: Its inhibition is -25.8% (inactive).

Q: CCOc1ccc(C(C)NC(=O)CN2C(=O)NC3(CCCCC3)C2=O)cc1OCC (centres undefined) was tested. Which inhibition did it give?
A: The inhibition was -2.35% (inactive).

Q: With CCOc1ccccc1OCCCNCc1ccccc1 as the compound, how does the inhibition read?
A: The inhibition was 50% (active).

Q: For COc1ccc(CCC(C)N2CCc3ccccc3C2)cc1 (centres undefined), which inhibition is on record?
A: The inhibition was 55% (active).

Q: Which inhibition does the source give for O=C1c2oc3ccc(Br)cc3c(=O)c2C(c2cccc(F)c2)N1CCO (centres undefined) here?
A: The inhibition was 24.1% (inactive).

Q: CC(=O)Nc1ccc(OCC(O)CN2CCN(c3ccccc3Cl)CC2)cc1 (centres undefined) was tested. Which inhibition did it give?
A: Its inhibition is 76.3% (active).

Q: C[C@H](OC(=O)n1ccnc1)[C@@H]1O[C@@]2(C)CCC[C@@H]1O2 was tested. Which inhibition did it give?
A: The inhibition was -7.72% (inactive).

Q: Cc1nnc(NC(=O)c2ccc3nccnc3c2)s1 was tested. Which inhibition did it give?
A: The inhibition was 3.14% (inactive).

Q: For NC(=O)c1nsc(C(=O)N(CCCN2CCOCC2)C(C(=O)NC2CCCCC2)c2ccc(Cl)cc2)c1N (centres undefined), which inhibition is on record?
A: The inhibition was 30.5% (active).

Q: With COC(=O)c1ccc(Cc2ccccc2)o1 as the compound, how does the inhibition read?
A: The inhibition was -18.3% (inactive).

Q: How did the inhibition turn out when COc1cc(C)c(C)cc1S(=O)(=O)N1CCCc2ccccc21 was run?
A: The inhibition was -2.59% (inactive).

Q: With CC(C)(C)c1ccc(S(=O)(=O)N2CCN(C(=O)c3ccc4c(c3)C(=O)N(Cc3ccncc3)C4=O)CC2)cc1 as the compound, how does the inhibition read?
A: Its inhibition is -6.14% (inactive).

Q: Which inhibition does the source give for CC(=O)Nc1ccc(N2C(=O)C3C4C=CC(CC4)C3C2=O)cc1 (centres undefined) here?
A: The inhibition was 2.36% (inactive).

Q: COC(=O)c1cc(S(=O)(=O)NCC2CCN(Cc3ccc(Cl)cc3)CC2)cn1C was tested. Which inhibition did it give?
A: The inhibition was -3.52% (inactive).

Q: For Cc1n[nH]c(=O)c2c(NC(=O)CSc3cc(Cl)ccc3Cl)oc(C)c12, which inhibition is on record?
A: Its inhibition is 10% (inactive).

Q: Which inhibition does the source give for COc1ccc(-c2cc(=O)c3c(O)cc(O[C@@H]4O[C@H](CO[C@@H]5O[C@@H](C)[C@H](O)[C@@H](O)[C@H]5O)[C@@H](O)[C@H](O)[C@H]4O)cc3o2)cc1O here?
A: The inhibition was 3.3% (inactive).

Q: For CNCC(O)CN1CCN(c2ccccc2OC)CC1 (centres undefined), which inhibition is on record?
A: Its inhibition is -12.4% (inactive).

Q: How did the inhibition turn out when COc1ccc(NC(=O)NC2CC3CCCC(C2)N3Cc2ccccc2)cc1 (centres undefined) was run?
A: The inhibition was 46% (active).

Q: How did the inhibition turn out when CCN1CCN(C(=O)c2ccccc2N(C)S(=O)(=O)c2ccc(C)cc2)CC1 was run?
A: The inhibition was 40.9% (active).

Q: Which inhibition does the source give for CCN(CC)CCNC(=O)c1cc(S(C)(=O)=O)ccc1OC here?
A: Its inhibition is 99% (active).

Q: Which inhibition does the source give for CC1CCC(CN2CCN=C2N(C)C)CC1 (centres undefined) here?
A: Its inhibition is 11.2% (inactive).

Q: With CCCC1C(=O)N2C(N(C)C)=Nc3ccc(C)cc3N2C1=O (centres undefined) as the compound, how does the inhibition read?
A: Its inhibition is -7.75% (inactive).

Q: CC(Sc1nnc(C2CC2)n1C1CC1)C(=O)Nc1ccc(C(N)=O)cc1 (centres undefined) was tested. Which inhibition did it give?
A: The inhibition was -13.1% (inactive).

Q: For COC(=O)[C@]1(C)CCC[C@@]2(C)C3CC[C@]4(OC(C)=O)C[C@@]3(CCC21)CC4=NO (some centres undefined), which inhibition is on record?
A: Its inhibition is 2.69% (inactive).

Q: How did the inhibition turn out when COc1ccccc1S(=O)(=O)NCc1ccc(C(=O)N(C)Cc2ccc(F)cc2)cc1 was run?
A: Its inhibition is -9.99% (inactive).

Q: Cc1ccnc(Nc2nc3ccccc3s2)n1 was tested. Which inhibition did it give?
A: Its inhibition is 39.5% (active).

Q: CS(=O)(=O)N1CCC(C(=O)N2CCN(c3ccccc3)CC2)CC1 was tested. Which inhibition did it give?
A: The inhibition was 47.3% (active).

Q: How did the inhibition turn out when COC(=O)c1ccc(NS(=O)(=O)c2cc3c4c(c2)C(C)C(=O)N4CCC3)cc1 (centres undefined) was run?
A: Its inhibition is 4.01% (inactive).

Q: Which inhibition does the source give for O=C(C1CCC1)N1CCN(c2ccccc2)CC1 here?
A: The inhibition was 1.73% (inactive).

Q: How did the inhibition turn out when CCCC[C@H]1COCCS(=O)(=O)N1Cc1cccc(Cl)c1 was run?
A: Its inhibition is 0.354% (inactive).

Q: For COc1ccc(S(=O)(=O)N2CCOCC2)cc1NC(=O)CC1CC2CCC1C2 (centres undefined), which inhibition is on record?
A: The inhibition was -10.8% (inactive).

Q: How did the inhibition turn out when CN1CCN(S(=O)(=O)c2cccc(C(=O)Nc3sccc3C#N)c2)CC1 was run?
A: Its inhibition is 0.535% (inactive).

Q: Which inhibition does the source give for Nc1ccc(C(=O)N2CCN(S(=O)(=O)c3ccc(Cl)cc3)CC2)cc1[N+](=O)[O-] here?
A: The inhibition was 1.49% (inactive).

Q: With O=C(CN1CCCCC1)NC(=O)Nc1ccccc1F as the compound, how does the inhibition read?
A: Its inhibition is -3.1% (inactive).

Q: How did the inhibition turn out when CCN(CC(=O)Nc1c(F)cccc1F)C(=O)c1ccc(Sc2nncn2C)c([N+](=O)[O-])c1 was run?
A: The inhibition was -7.81% (inactive).

Q: For Cc1ccc([C@@H]2CC=C(C(=O)O)[C@H](c3cccc(Cl)c3)N2S(=O)(=O)c2ccc(C)cc2)cc1, which inhibition is on record?
A: The inhibition was 10.4% (inactive).

Q: How did the inhibition turn out when Cc1noc(C)c1COc1ccccc1C(=O)N(C)CC(=O)Nc1cccc(F)c1 was run?
A: The inhibition was 6.3% (inactive).

Q: With COC(=O)Cc1ccc(OCC(=O)NC2CCCC2)cc1 as the compound, how does the inhibition read?
A: Its inhibition is 0.938% (inactive).

Q: Which inhibition does the source give for Cc1cccc(C)c1NC(=O)COC(=O)c1c(C)nn(-c2ccccc2)c1C here?
A: Its inhibition is 1.57% (inactive).

Q: Which inhibition does the source give for CCc1ccc(CNC(=O)C2CCCN(c3nc4ccccc4o3)C2)cc1 (centres undefined) here?
A: Its inhibition is 39.6% (active).

Q: How did the inhibition turn out when COc1ccc(Cl)cc1NC(=O)CNc1ccccc1F was run?
A: Its inhibition is 0.751% (inactive).

Q: How did the inhibition turn out when CCCSc1nsc(N)n1 was run?
A: Its inhibition is -5.55% (inactive).

Q: With CCc1nnc(NC(=O)c2cc(S(=O)(=O)N3CCCCC3)ccc2C)s1 as the compound, how does the inhibition read?
A: Its inhibition is -4.7% (inactive).

Q: How did the inhibition turn out when O=C(CN1C(=O)NC2(CCCCC2)C1=O)N1CCN(C(=O)c2cccs2)CC1 was run?
A: Its inhibition is -4.48% (inactive).

Q: For CCC(C)N(C(=O)Cn1nc(C)c([N+](=O)[O-])c1C)C1CCS(=O)(=O)C1 (centres undefined), which inhibition is on record?
A: Its inhibition is 15.9% (inactive).

Q: With CN(CC(=O)Nc1ccc(F)cc1)CC(=O)N1CCCCC1 as the compound, how does the inhibition read?
A: The inhibition was -7.3% (inactive).

— PubChem BioAssay AID485344 (National Center for Advancing Translational Sciences (NCATS), 2010)
